From PubChem BioAssay (NCATS)
Several values for one entry are separate records, joined by “and”; a condition that tells them apart may be missing. Equal values may be shown once. Results filed as inconclusive are left out. A call without a number means that no potency is given here. Some compounds were tested as several samples or in several runs, with calls that do not always agree. Activity calls are given as the source filed them. Unless noted, calls follow the shape of the full dose curve.

Columns and labels:
[1] = Cell Viability qHTS for small molecule stabilizers of the endoplasmic reticulum resident proteome (AID 1508629; active = well fitted curve in the direction sought with a large enough effect; an effect the other way counts as inactive or inconclusive;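 also: human SH-SY5Y neuroblastoma cells carrying the GLuc-SERCaMP reporter; compound exposure about 46 h in total before the viability read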); conditions: cell viability counter-screen, 100 nM thapsigargin for final 4 h
[2] = Confirmatory qHTS to identify inhibitors of SARS-CoV-2 cell entry (AID 1645844); conditions: SARS-CoV-2 pseudotyped particle cell entry, luciferase; series mostly up to 57.2 µM; also: potency is read from the fitted curve at half-maximal effect; nearly all actives have a fitted effect of over 45% in size
Summary of the method: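 HEK293-ACE2, overnight seeding; cpd 1 h, 37C/5% CO2; + SARS-CoV-2-S MLV PP (Wuhan-Hu-1, ΔC19); 48 h; Bright-Glo luminescence. Data normalised to S PP and bald PP wells.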

[3] = VSVG counterscreen qHTS to identify inhibitors of SARS-CoV-2 cell entry (AID 1645847); conditions: VSV-G pseudotyped particle entry, luciferase; series mostly up to 57.2 µM; also: potency is read from the fitted curve at half-maximal effect; nearly all actives have a fitted effect of over 65% in size
Summary of the method: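 Luminescence read after 48 h infection at 37 C with VSV-G-pseudotyped MLV particles, following 1 h compound exposure of Expi293F cells stably expressing human ACE2; scaled between bald particle and VSV-G particle wells.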

[4] = Primary qHTS for small molecule stabilizers of the endoplasmic reticulum resident proteome: Secreted ER Calcium Modulated Protein (SERCaMP) assay (AID 1508630; active = well fitted curve in the direction sought with a large enough effect; an effect the other way counts as inactive or inconclusive); conditions: SH-SY5Y GLuc-SERCaMP (Gaussia luciferase released on ER calcium loss) secretion, thapsigargin, luminescence; series mostly up to 38.4 µM
Summary of the method: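 The SH-SY5Y reporter protocol was run at 3 concentrations up to 38.3 uM (primary) or 11 concentrations (follow-up): 16 h compound, 100 nM thapsigargin for 4 h, then extracellular luciferase luminescence.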

[5] = A High-Content qHTS Against Drug Library for the Identification of Small Molecules that Inhibit DYT1 Early Onset Primary Dystonia-Associated Cell Pathology (AID 1645839); conditions: HEK293 Flp-In EGFP-delE TorsinA, punctate imaging, 48 h; series mostly up to 46.1 µM
Summary of the method: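 Cells were seeded and left for 24 h, then dosed with compound alongside tetracycline induction of mutant EGFP-TorsinA. They were incubated for 48 h, fixed in 4% paraformaldehyde, permeabilized and imaged for mislocalization (%pathology) and cell count.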

[6] = target: Cytochrome P450 2C9 (Homo sapiens) (UniProt P11712); assay: Cytochrome P450 family 2 subfamily C member 9 (CYP2C9) small molecule antagonists: luciferase biochemical (cell-free) qHTS assay (AID 1645842; active = well fitted curve in the direction sought with a large enough effect in the repeat runs; an effect the other way counts as inactive or inconclusive; also: nearly all actives have a fitted effect of over 55% in size; also: potency is read from the fitted curve at half-maximal effect); conditions: P450-Glo CYP2C9 enzyme assay, luciferin luminescence; series mostly up to 57.4 µM
Chain of Cytochrome P450 2C9 (Homo sapiens) (P11712 whole entry, looked up): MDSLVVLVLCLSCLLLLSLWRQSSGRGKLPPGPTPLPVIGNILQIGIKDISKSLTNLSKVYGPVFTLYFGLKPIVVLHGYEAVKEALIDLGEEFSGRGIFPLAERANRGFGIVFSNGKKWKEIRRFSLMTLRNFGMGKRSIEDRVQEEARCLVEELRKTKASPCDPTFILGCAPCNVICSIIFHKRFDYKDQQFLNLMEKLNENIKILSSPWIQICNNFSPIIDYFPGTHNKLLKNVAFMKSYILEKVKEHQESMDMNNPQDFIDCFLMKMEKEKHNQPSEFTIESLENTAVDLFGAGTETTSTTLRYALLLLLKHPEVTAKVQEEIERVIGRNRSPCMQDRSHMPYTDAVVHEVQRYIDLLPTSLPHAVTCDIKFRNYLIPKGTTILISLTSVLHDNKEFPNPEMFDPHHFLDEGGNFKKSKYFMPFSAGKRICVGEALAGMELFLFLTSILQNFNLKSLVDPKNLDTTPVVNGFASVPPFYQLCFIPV
Summary of the method: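 P450-Glo CYP2C9 system: proluciferin substrate with enzyme in mix containing 0.4% BSA, 10 min at room temperature, then NADPH regeneration solution added and incubated 1 h at 37C. Detection reagent stopped reaction; luminescence read after 20 min as RLU.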

[7] = Cytotoxicity counterscreen for inhibitors of SARS-CoV-2 cell entry (AID 1645845); conditions: cell viability (SARS-CoV-2 entry assay cells); series mostly up to 57.1 µM; also: nearly all actives have a fitted effect of over 50% in size
Summary of the method: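 Counterscreen run in the same HEK293-ACE2 line as the pseudotyped-particle entry assay, without particles. Viability after 48 h at 37 C was read as ATP luminescence, scaled between cell-containing and cell-free wells.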

[8] = Primary qHTS to identify inhibitors of SARS-CoV-2 cell entry (AID 1645846); conditions: SARS-CoV-2 pseudovirus cell entry assay, luminescence; activity change, negative = inhibition: at 57.1 µM (top of the series) unless noted; series mostly up to 57.1 µM; also: nearly all actives have a fitted effect of over 45% in size
Summary of the method: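 Entry measured by luciferase signal 48 h after adding SARS-CoV-2-S pseudotyped MLV particles to HEK293-ACE2 cells preincubated 1 h with compounds. Normalisation: bald particles and spike particles.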

[9] = target: Cytochrome P450 2D6 (Homo sapiens) (UniProt P10635); assay: Cytochrome P450 family 2 subfamily D member 6 (CYP2D6) small molecule antagonists: luciferase biochemical (cell-free) qHTS assay (AID 1645840; active = well fitted curve in the direction sought with a large enough effect in the repeat runs; an effect the other way counts as inactive or inconclusive; also: nearly all actives have a fitted effect of over 55% in size; also: potency is read from the fitted curve at half-maximal effect); conditions: P450-Glo CYP2D6 enzyme, luciferin luminescence, 1 h; series mostly up to 57.4 µM
Chain of Cytochrome P450 2D6 (Homo sapiens) (P10635 whole entry, looked up): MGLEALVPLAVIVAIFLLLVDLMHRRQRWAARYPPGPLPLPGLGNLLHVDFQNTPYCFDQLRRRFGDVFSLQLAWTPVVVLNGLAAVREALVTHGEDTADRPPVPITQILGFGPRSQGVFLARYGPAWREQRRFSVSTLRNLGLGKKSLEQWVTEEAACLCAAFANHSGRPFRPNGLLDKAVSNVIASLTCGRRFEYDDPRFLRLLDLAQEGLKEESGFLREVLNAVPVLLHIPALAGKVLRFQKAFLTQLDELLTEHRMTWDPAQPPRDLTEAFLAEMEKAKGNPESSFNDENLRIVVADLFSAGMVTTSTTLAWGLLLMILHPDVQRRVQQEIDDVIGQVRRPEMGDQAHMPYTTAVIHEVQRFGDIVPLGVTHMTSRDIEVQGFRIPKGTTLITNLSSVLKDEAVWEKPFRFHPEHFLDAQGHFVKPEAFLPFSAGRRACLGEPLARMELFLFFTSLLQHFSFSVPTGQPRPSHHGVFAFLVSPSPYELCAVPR
Summary of the method: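 P450-Glo CYP2D6 system: proluciferin substrate converted by enzyme to luciferin, read by luminescence proportional to activity. Enzyme-substrate mix with compound 10 min at room temperature, then NADPH regeneration 1 h before detection reagent.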

SMILES: COc1c2c(cc3c1OCO3)CCN(C)C2
- max response [1]: 7.99% (inactive)

SMILES: NNc1ccccc1
- max response [1]: -1.1% (inactive)

SMILES: COc1cccc2c1C(=O)c1c(O)c3c(c(O)c1C2=O)C[C@@](O)(C(=O)CO)CC3OC1CC(N2CCOC(OC)C2)C(O)C(C)O1 (some centres undefined)
- Potency [2]: 0.0482 µM (active)
- Potency [3]: 0.0482 µM (active)

SMILES: CNC(C)(C)Cc1ccccc1
- Potency [4]: inactive
- outcome [5]: inactive
- Potency [6]: inactive
- Potency [7]: inactive
- Potency [8]: inactive

SMILES: CC(C(=O)c1ccccc1)N(C)C (centres undefined)
- Potency [4]: inactive
- outcome [5]: inactive
- Potency [6]: inactive

SMILES: Nc1ccccc1
- Potency [4]: inactive
- outcome [5]: inactive
- Potency [6]: inactive
- Potency [7]: inactive

SMILES: CN(C)CCc1c[nH]c2cccc(OP(=O)(O)O)c12
- Potency [4]: inactive
- outcome [5]: inactive
- Potency [6]: inactive

SMILES: COc1cc(CCN)cc(OC)c1OC
- Potency [4]: inactive
- outcome [5]: inactive
- Potency [6]: inactive

SMILES: COP(=S)(OC)Oc1cc(Cl)c(Cl)cc1Cl
- Potency [4]: inactive
- outcome [5]: inactive
- Potency [9]: inactive
- Potency [6]: 6.92 µM (active)
- Potency [7]: inactive
- Potency [8]: inactive

SMILES: CCOC(=O)CC(SP(=S)(OC)OC)C(=O)OCC (centres undefined)
- Potency [4]: inactive
- outcome [5]: inactive
- Potency [9]: 39.9 µM (active) and inactive
- Potency [6]: 1.3 µM (active) and 1.74 µM (active)
- Potency [7]: inactive
- activity change, negative = inhibition [8]: 2.11%

SMILES: CC(C)(C)NCC(O)c1ccccc1Cl (centres undefined)
- Potency [4]: inactive
- outcome [5]: inactive
- Potency [9]: 12.3 µM (active)
- Potency [6]: inactive
- Potency [7]: inactive
- Potency [8]: inactive

SMILES: C=C(C)[C@H]1CN[C@H](C(=O)O)[C@H]1CC(=O)O
- Potency [4]: inactive
- outcome [5]: inactive
- Potency [9]: inactive
- Potency [6]: inactive
- Potency [7]: inactive

SMILES: C[C@]12CC[C@H]3[C@@H](CCC4=CC(=O)CC[C@@H]43)[C@@H]1CC[C@@H]2OC(=O)CCC1CCCCC1
- Potency [4]: inactive
- outcome [5]: inactive
- Potency [6]: 24.5 µM (active)
- Potency [7]: inactive
